Bioassay records: PubChem BioAssay, National Center for Advancing Translational Sciences (NCATS)
Hits are enriched below; roughly 11% of the tested compounds scored in any of these assays.
BAZ2B block: inhibitors of human BAZ2B bromodomain. Q9UIF8. AlphaScreen BAZ2B-H3K14Ac peptide displacement. 360,000 compounds, 4.4% hits. AID 504333. Potency, µM (titrated, usually from 114 µM), for the others: at the top dose activity change, negative = inhibition, usual class: inhibitors; further: on the % scale 0 is the no-effect control and ±100 the full control effect; nearly all actives have a fitted effect of over 60% in size
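Inhibition is scored as reduced AlphaScreen emission. The BAZ2B/b-H3(5-23)K14Ac complex (50 nM each) in PBS pH 7.4, 0.01% Tween-20 meets compound (up to 110 uM) for 30 min at RT before bead addition.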
JMJD2A Tudor inh: JMJD2A Tudor domain (human) inhibition; O75164; AlphaScreen JMJD2A-Tudor / H3K4me3 peptide binding; Potency, µM (highest dose often 114 µM), without a hit: at the highest dose activity change, negative = inhibition, usual class: inhibitors; 390,000 compounds, 4.4% hits; further: on the % scale 0 is the no-effect control and ±100 the full control effect; nearly all actives have a fitted effect of over 50% in size
HP1b binding inh: inhibitors of HP1-beta chromodomain binding to methylated histone tails; P83916; AlphaScreen HP1-beta / biotin-H3K9me3 peptide binding; Potency, µM (top dose mostly 114 µM), without a hit: at the highest dose activity change, negative = inhibition, most hits filed as inhibitors; 390,000 compounds, 0.56% hits; AID 540317; further: nearly all actives have a fitted effect of over 70% in size
Target sequence (P83916 whole entry, looked up): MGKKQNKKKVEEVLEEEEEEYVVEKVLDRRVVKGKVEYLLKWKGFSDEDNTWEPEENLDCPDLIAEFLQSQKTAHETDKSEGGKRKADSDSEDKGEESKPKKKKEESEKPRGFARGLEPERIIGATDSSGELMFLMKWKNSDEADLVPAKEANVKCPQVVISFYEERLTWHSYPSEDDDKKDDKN
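HP1-beta protein (50 nM final) preincubated 30 min at room temperature with biotinylated H3(1-18)K9me3 peptide (50 nM) in PBS pH 7.4, 0.01% Tween-20, then compound added for 30 min. AlphaScreen streptavidin donor/nickel chelate acceptor beads (10 ug/mL final), 30 min dark, luminescence read.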
L3MBTL1 inh: blocks human L3MBTL1; AID 485360; 230,000 compounds, 0.66% hits; AlphaScreen L3MBTL1–H3K9me1 peptide binding; Potency, µM (titrated, usually from 57.1 µM), inactives show top-dose activity, negative = inhibition, actives largely listed as inhibitors; further: on the % scale 0 is the no-effect control and ±100 the full control effect; nearly all actives have a fitted effect of over 60% in size
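L3MBTL1 50 nM + b-AHA-H3(1-15)K9me1 75 nM, 30 min RT; compound added, 30 min RT; streptavidin donor/Ni-chelate acceptor beads 10 ug/mL each final, 30 min RT dark; AlphaScreen read.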
G9a block: G9a (human) methyltransferase inhibition | Q96KQ7 | G9a H3K9 monomethylation, AlphaScreen, 2 h | Potency, µM (series often up to 102 µM), for the others: at the highest dose activity, negative = inhibition, hits mostly inhibitors | 350,000 compounds, 8.8% hits; further: on the % scale 0 is the no-effect control and ±100 the full control effect; nearly all actives have a fitted effect of over 75% in size
Target sequence (Q96KQ7 913-1193 limits assumed): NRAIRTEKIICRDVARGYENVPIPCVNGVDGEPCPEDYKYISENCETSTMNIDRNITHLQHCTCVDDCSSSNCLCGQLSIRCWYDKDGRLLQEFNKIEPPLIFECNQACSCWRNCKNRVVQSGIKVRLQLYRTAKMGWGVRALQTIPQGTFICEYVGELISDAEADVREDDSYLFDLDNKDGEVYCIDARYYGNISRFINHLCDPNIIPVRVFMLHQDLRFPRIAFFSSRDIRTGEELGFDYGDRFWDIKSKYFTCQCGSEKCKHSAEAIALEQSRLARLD
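Quantitative HTS format: methyltransferase activity on a biotin-tagged H3K9 peptide is measured by AlphaScreen, using a rabbit anti-monomethyl-H3K9 antibody with streptavidin donor and anti-IgG acceptor beads. Final levels are 20 nM enzyme, 500 nM peptide, 20 uM SAM; 2 h RT.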
Numbers without * were called inactive; ? = inconclusive; . = no result given; ! = not active in a repeat; [ ] = another dose, or the depositor's remark. The call rests on the fitted dose curve; in most records, active means well fitted inhibition curve with a large enough effect; inconclusive means small, poorly fitted or top-dose-only effect; inactive means no such curve, though single readings can be large or run the other way. Potency means the concentration at half of the fitted maximal effect.

SMILES	BAZ2B block	JMJD2A Tudor inh	HP1b binding inh	L3MBTL1 inh	G9a block
COc1cc(NC(=O)c2cc3nc(-c4ccc(C)cc4)cc(C(F)(F)F)n3n2)cc(OC)c1OC	-2%	-19%	3%	.	-10%[59 µM]
COc1ccccc1OCc1cc(-c2ccccc2)no1	152%	131%	211%	51%	178%
S=c1[nH]ncn1/N=C/c1cccs1	-37%	4.5µM*	32%	.	7.9µM*
Cc1nn(C(C)c2n[nH]c(=S)n2-c2ccc(F)cc2)c(C)c1[N+](=O)[O-] (stereo unspecified)	0%	25µM*	18%	22%[11.4 µM]	4.5µM*
Cc1ccc(OCC(=O)Nc2ccc(O)c(C(=O)O)c2)cc1C	5%	-17%	9%	0%	35µM*
Cc1ccc(NC(=O)N2CCN(C(=O)c3nsc4ccccc34)CC2)cc1C	-4%	-22%	18%[57 µM]	.	8%[59 µM]
c1ccc(C2=Nn3c(nnc3-c3ccncc3)SC2)cc1	0%	-19%	12%	2%	?
O=C(Nc1nc(-c2ccccn2)cs1)c1cc2ccccc2o1	22µM*	25µM*	31%	20µM*	-36%
O=C1O/C(=C/c2ccccc2)c2ccccc21	149%	137%	285%	43%	18%[59 µM]
Cc1cc(C)n2nc(SC(C)C(=O)NCc3ccco3)nc2n1 (stereo unspecified)	?	-3%	27%	-2%	56µM*
CCc1cccc(NC(=O)C(c2ccccc2)N2Cc3ccccc3C2=O)c1 (stereo unspecified)	-19%	-24%	-7%	.	-7%[59 µM]
COc1ccc(OC)c(NC(=O)CS(=O)(=O)c2cn(CC(=O)N3CCOCC3)c3ccccc23)c1	-1%	-5%	-1%	.	-50%
COc1ccc(CCNC(=O)c2nc(-c3ccc(Cl)cc3)n3c2CCCCC3)c(OC)c1	18µM*	18µM*	-23%	.	13µM*
Cn1c(CN2CCN(CC#N)CC2)c(C#N)c2ccccc21	0%	-5%	53%	.	45µM*
Cc1ccc(S(=O)(=O)N(CC(=O)N2CCc3ccccc3C2)c2ccc(C)c(C)c2)cc1	-15%	-22%	28%	.	-20%[59 µM]
COc1cccc(SCc2noc(C(=O)NCCN(C)C)c2C(=O)NCCN(C)C)c1	.	-9%	36%	.	.
Clc1ccc(CNCCCSc2ncccn2)cc1Cl	-14%[57.1 µM]	-15%	13%	7%	40µM*
CCCCN(C)S(=O)(=O)c1ccc(C(=O)Nc2nnc(-c3ccco3)o2)cc1	.	-17%	23%	.	-44%
CN(Cc1ccccc1)CC(O)COc1ccc(CNCc2nccn2C)cc1 (stereo unspecified)	56µM*	-15%[11.4 µM]	14%	-22%	.
COc1ccc(Cl)cc1NC(=O)N1CCC(CN2CCc3ccccc3C2)CC1	-6%	-17%	72%	.	-29%[59 µM]
COCCNCC(=O)Nc1ccc(OC(F)(F)F)cc1	50µM*	0.79µM*	?	15%	22µM*
COc1cccc(OC)c1C(=O)Nc1ccccc1Sc1ccccc1	.	17%	70%	.	.
OCCOCCOCCO	.	.	.	.	30%[59 µM]
CC(=O)C(C(C)=O)C(NC(=O)c1cccnc1)(C(F)(F)F)C(F)(F)F	-24%	3.5µM*	20%	-6%	-16%[59 µM]
NC(=O)c1ccc[n+]([C@@H]2O[C@H](COP(=O)([O-])OP(=O)(O)OC[C@H]3O[C@@H](n4cnc5c(N)ncnc54)[C@@H](O)[C@@H]3O)[C@@H](O)[C@@H]2O)c1	.	.	.	.	9%[21.5 µM]
SMILES	BAZ2B block	JMJD2A Tudor inh	HP1b binding inh	L3MBTL1 inh	G9a block
O=[N+]([O-])c1ccc(CN2CCN(c3nc4ccccc4s3)CC2)cc1	?	-5%	-17%	.	-17%
COc1cccc(CCC(=O)Nc2cc3c(cc2C(=O)O)OCCCO3)c1OC	-20%	-14%	21%	10%	7.9µM*
O=C(NCC1CCCO1)C1c2ccccc2Oc2ccccc21 (stereo unspecified)	-7%	-5%	31%	2%	28%
O=C(O)Cn1nnc(-c2ccc(OCc3ccccc3)cc2)n1	.	-4%	52%	.	.
Cc1occc1C(=O)Nc1c(F)c(F)c(F)c(F)c1F	18%	1%[11.4 µM]	-21%	.	14µM*
CN1C(C(=O)Nc2ccccn2)=C(O)c2sccc2S1(=O)=O	50µM*	50µM*	10%	-6%	?
Cc1ccc(-n2c(-c3ccco3)n[nH]c2=S)cc1	-12%	22µM*	-17%	11%	.
COc1ccc(Nc2cc(C(=O)NCCCN3CCOCC3)c3ccccc3n2)cc1OC	-37%	?	9%	.	-12%[59 µM]
COc1ccccc1NC(=O)C(C(C)C)N1C(=O)c2ccccc2C1=O (stereo unspecified)	10%	-18%	11%	1%	.
COc1ccc(NC(=O)COc2ccc3c(C)cc(=O)oc3c2)cc1S(=O)(=O)N1CCCCC1	8%	-17%	22%	-4%	11µM*
COc1ccccc1NS(=O)(=O)c1cc(NC(=O)c2ccncc2)ccc1N1CCCC1	.	-36%	?	-17%	7.9µM*
CCc1ccccc1NC(=O)[C@@H](c1ccccc1)N1Cc2ccccc2C1=O	-13%	-11%	23%	.	8%[59 µM]
Cc1ccc(OCC(=O)NNC(=S)NC(=O)C(C)(C)C)c(Br)c1	-3%	?	-5%	9%	25µM*
NC(N)=NC(=O)c1nc(Cl)c(N2CCCCCC2)nc1N	?	?	-18%	-11%	50µM*!
COc1cccc(C2(C)NC(=O)N(CC(=O)Nc3ccc(N4CCOCC4)cc3)C2=O)c1 (stereo unspecified)	.	-11%	30%	-3%	.
S=c1[nH]cc(-c2ccccc2)[nH]1	-8%	25µM*	0%	.	-130%[59 µM]
Cc1ccc(NC(=O)CSc2nnc(-c3ccccc3Br)o2)cc1C	-5%	-17%	15%	8%	10µM*
CCn1cc(C(=O)NN)c(=O)c2cc(F)c(N3CCN(C)CC3)cc21	-19%	-25%	7%	.	-14%
COCC(C)n1c(SCC(=O)NC(=O)NCc2ccccc2)nc2ccccc2c1=O (stereo unspecified)	.	-16%	29%	-6%	.
COc1cccc(N2CCN(C(=S)Nc3ccc(C)cc3C)CC2)c1	8%	5%	18%	-3%	0%
COc1cc(Cl)c(C)cc1NC(=O)Cn1cnc2sc(C)c(S(=O)(=O)N3CCCCC3)c2c1=O	-12%	-21%	30%	.	-24%[59 µM]
Clc1ccc(Cn2c3c(c4ccccc42)CCc2cc4ccccc4nc2-3)cc1	.	68%[57.1 µM]	123%[57 µM]	.	.
CCn1nc(C)c2c(-c3ccccc3)cc(=O)n(C(C)C(=O)Nc3cccc(F)c3)c21 (stereo unspecified)	-16%	-18%	64%	.	4%[59 µM]
Cc1ccc2c(c1)-c1onc(C(=O)N3CCN(c4ccc(Cl)cc4)CC3)c1CO2	-2%	-2%	61%	.	-4%[59 µM]
